Measured values: PubChem BioAssay (NCATS)
Results filed as inconclusive are left out. Active and inactive are the calls of the source. Calls come from the whole dose curve; as a rule, active = well fitted cell-killing curve with a large enough effect; inconclusive = small, poorly fitted or top-dose-only effect, or effect the other way; inactive = no such curve, though single readings can be large or run the other way.

Assay: Viability qHTS for spleen associated tyrosine kinase inhibitor (SYKi) drug resistant MV4-11 cells (AID 1963824); note: nearly all actives have a fitted effect of over 35% in size
Conditions: SYKi-resistant MV4-11 viability, CellTiter-Glo, 72 h; series mostly up to 45 µM; viability, % of control: at the top concentration
Method in brief: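 CellTiter-Glo luminescence, read 10 min after reagent addition, reports viability after a 72 hr compound exposure. Cells are an MV4-11 line made resistant to SYK inhibition, seeded at 500 per well onto compound-containing plates.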
Potency is the fitted concentration of half-maximal effect.

SMILES	Potency	viability, % of control
COc1ccc2c(c1)C(c1ccc(F)cc1)=C(CN1CCCC1)CO2	20.9 µM (active)	
O=C(NO)c1cnc(N2CCN(S(=O)(=O)c3ccc4ccccc4c3)CC2)nc1		6.92% [at 17.3 µM] (inactive)
C[C@@H]1O[C@@H](O[C@H]2[C@H](O[C@H]3[C@H](O[C@H]4CC[C@@]5(C=O)C(CC[C@]6(C)C5CC=C5C7CC(C)(C)C[C@@H](O)[C@]7(C)CC[C@]56C)C4(C)C)O[C@H](C(=O)O)[C@@H](O)[C@@H]3O)OC[C@@H](O)[C@@H]2O)[C@H](O)[C@H](O)[C@H]1O (stereo partly specified)		103% [at 9.25 µM] (inactive)
CN1C/C=C/CCOc2cccc(c2)-c2ccnc(n2)Nc2cccc(c2)C1	0.206 µM (active)	
CC(=O)OC[C@@]12C(=O)C[C@@H](C)[C@]3(C[C@@H](c4ccoc4)OC3=O)[C@H]1CC[C@H](OC(C)=O)[C@]21CO1		87.9% [at 17.3 µM] (inactive)
CC(C)C[C@H](CC(=O)NO)C(=O)N[C@H](C(=O)N[C@@H](C)C(=O)NCCN)C(C)(C)C		90.6% [at 9.25 µM] (inactive)
CC(C)C[C@@H]1NC(=O)[C@@H]2C[C@@]34C[C@@H]5[C@@]6(C)CCCC(C)(C)C6CC[C@@]5(C)N(c5ccccc53)[C@H]4N2C1=O (stereo partly specified)	0.448 µM (active)	
C/C=C(\C)C(=O)O[C@H]1C=CC(=O)O[C@H]1/C=C/[C@H](O)[C@@H](C)O	7.31 µM (active)	
OC(CNCCc1c[nH]c2ccccc12)Cn1c2ccccc2c2ccccc21 (stereo unspecified)	5.17 µM (active)	
Oc1ccc(-c2cnc3ccc(NCc4ccco4)nn23)cc1	0.092 µM (active)	
COC(=O)N[C@H](C(=O)N1[C@@H]2CC[C@@H](C2)[C@H]1c1nc2ccc(-c3ccc4c(c3)C(F)(F)c3cc(-c5cnc([C@@H]6CCC7(CC7)N6C(=O)[C@@H](NC(=O)OC)C(C)C)[nH]5)ccc3-4)cc2[nH]1)C(C)C	3.99 µM (active)	
